Test results reported in PubChem BioAssay (Tox21).
Active and inactive are the calls of the source. Calls come from the whole dose curve; as a rule, active = well fitted curve in the direction sought with a large enough effect in the repeat runs; inconclusive = weak or mixed curves; inactive = flat fitted curve, though single readings scatter. Starred links: 1 amine or outer side, 2 acyl side, 3 side chain; linkers in the order of their positions; H or OH if unused. Positions of bridges follow the written chain, without caps; N, C: chain ends. Non-standard residues stand in square brackets, D forms with d. Residues, ends and D or L forms follow the SMILES beside them. *: point of attachment. X5 = NC1=N[C@@H]([C@H](N[*:1])C(=O)[*:2])C[C@H](O)N1; ΔAla(Z-3-ureido) = NC(=O)N/C=C(\N)C(=O)O; β3hOrn = NCCC[C@H](N)CC(=O)*; Orn = NCCC[C@H](N)C(=O)O; Dap = NC[C@H](N)C(=O)O; Mpa = O=C(O)CCS

Assay: qHTS assay to test for compound auto fluorescence at 460 nm (blue) in HepG2 cell free culture (AID 720685)
Conditions: Cell-free culture medium, blue autofluorescence 405/460 nm; series mostly up to 46 µM
Outline: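 Compound (23 nL) or DMSO pinned into cell-free MEM with 10% FBS; blue fluorescence read at 405/460 nm excitation/emission, expressed as auto-fluorescence equivalency to triamterene.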

| SMILES | outcome |
| --- | --- |
| COCC1=C(C(=O)OC(C)OC(=O)OC(C)C)N2C(=O)[C@@H](NC(=O)/C(=N\OC)c3csc(N)n3)[C@H]2SC1 (some centres undefined) | inactive |
| CO[C@@H]1[C@@H](O[C@@H]2O[C@H](C)[C@@H](O[C@H]3C[C@@](C)(O)[C@@H](OC(=O)CC(C)C)[C@H](C)O3)[C@H](N(C)C)[C@H]2O)[C@@H](CC=O)C[C@@H](C)[C@@H](O)/C=C/C=C/C[C@@H](C)OC(=O)C[C@H]1O | inactive |
| CC(=O)O[C@H]1C[C@@H]2CC[C@@H]3[C@H](CC[C@@]4(C)[C@H]3C[C@H](N3CC[N+](C)(C)CC3)[C@@H]4OC(C)=O)[C@@]2(C)C[C@@H]1N1CC[N+](C)(C)CC1 | inactive |
| NCCC[C@H](N)CC(=O)N[C@H]1CNC(=O)[C@H]([C@H]2C[C@H](O)NC(N)=N2)NC(=O)/C(=C/NC(N)=O)NC(=O)[C@H](CO)NC(=O)[C@H](CO)NC1=O (β3hOrn-[Dap]SS[ΔAla(Z-3-ureido)][X5]; lactam 1-C) | inactive |
| CCOc1ccc(C[C@H]2NC(=O)CCSSC[C@@H](C(=O)N3CCC[C@H]3C(=O)N[C@@H](CCCN)C(=O)NCC(N)=O)NC(=O)[C@H](CC(N)=O)NC(=O)[C@H]([C@@H](C)O)NC(=O)[C@H]([C@@H](C)CC)NC2=O)cc1 ([Mpa][dY](Et)ITNCP[Orn]G-NH2; disulfide 1-6) | inactive |
| O=P(O)(O)C(O)(Cc1cnc2ccccn12)P(=O)(O)O | inactive |
| OCC(O)COc1ccc(Cl)cc1 (centres undefined) | inactive |
| CCCCCCCCCCCCCCCC(=O)OC[C@@H](NC(=O)C(Cl)Cl)[C@H](O)c1ccc([N+](=O)[O-])cc1 | inactive |
| NC(=O)Oc1ccc(Cc2ccccc2)cc1 | inactive |
| CCCC(CCC)C(N)=O | inactive |
| CC1CC(OC(=O)C(O)c2ccccc2)CC(C)(C)C1 (centres undefined) | inactive |
| OC(CN1CCCCC1)c1cc(-c2ccccc2)on1 (centres undefined) | inactive |
| CCC(c1ccccc1)c1noc(CCN(CC)CC)n1 (centres undefined) | inactive |
| O=S(O)CNc1ccc(S(=O)(=O)c2ccc(NCS(=O)O)cc2)cc1 | inactive |
| C=CCN1CCCC1CNC(=O)c1cc(S(N)(=O)=O)cc(OC)c1OC (centres undefined) | inactive |
| CCCCCCCCCCCCCCCCCC(=O)OCCO | inactive |
| CCCCCCCCCCCCCCCCCCCCCC(=O)Nc1ccn([C@@H]2O[C@H](CO)[C@@H](O)[C@@H]2O)c(=O)n1 | inactive |

| SMILES | outcome |
| --- | --- |
| CCCCOC(=O)C(=O)Nc1cccc(-c2nn[nH]n2)c1 | inactive |
| CCOC(=O)[C@H](CCc1ccccc1)N[C@H]1CCCN2CCC[C@@H](C(=O)O)N2C1=O | inactive |
| CC(C)CN(C[C@@H](O)[C@H](Cc1ccccc1)NC(=O)O[C@@H]1CCOC1)S(=O)(=O)c1ccc(N)cc1 | inactive |
| O.O=C([O-])CC([S-])C(=O)[O-].[Au+].[Na+].[Na+] (centres undefined) | inactive |
| O=P(O)(O)C(Sc1ccc(Cl)cc1)P(=O)(O)O | inactive |
| O=C(CCCN1CCC(C(=O)c2ccc(F)cc2)CC1)c1ccc(F)cc1 | inactive |
| C[C@H]1C[C@H]2[C@@H]3CCC4=CC(=O)C=C[C@]4(C)[C@@]3(F)[C@@H](O)C[C@]2(C)[C@@]1(O)C(=O)CCl | inactive |
| CC#CCC(C)[C@H](O)/C=C/[C@@H]1[C@H]2C/C(=C/CCCC(=O)O)C[C@H]2C[C@H]1O (some centres undefined) | inactive |
| NCCC[C@H](N)C(=O)O | inactive |
| CN1[C@@H]2CCC[C@H]1CC(NC(=O)c1nn(C)c3ccccc13)C2 (some centres undefined) | inactive |
| CS(=O)(=O)NC(=O)CCC/C=C\C[C@H]1C(=O)C[C@@H](O)[C@@H]1/C=C/[C@H](O)COc1ccccc1 | inactive |
| OC[C@@H](O)C(O)[C@H](O)CO | inactive |
| N[C@@H](C(=O)N[C@@H]1C(=O)N2C(C(=O)O)=C(CSc3cn[nH]n3)CS[C@H]12)c1ccc(O)cc1 | inactive |
| CC1(C)S[C@@H]2[C@H](NC(=O)Cc3ccccc3)C(=O)N2[C@H]1C(=O)O | inactive |
| COC(=O)[C@H]1[C@H]2C[C@@H]3c4[nH]c5cc(OC)ccc5c4CCN3C[C@H]2C[C@@H](OC(=O)/C=C/c2cc(OC)c(OC)c(OC)c2)[C@@H]1OC | inactive |
| Cn1nnnc1SCC1=C(C(=O)O)N2C(=O)[C@@H](NC(=O)[C@H](OC=O)c3ccccc3)[C@H]2SC1 | inactive |
| CC(C)(C)CC(=O)OCC(=O)[C@@]12OC(C)(C)O[C@@H]1C[C@H]1[C@@H]3CCC4=CC(=O)C=C[C@]4(C)[C@@]3(F)[C@@H](O)C[C@@]12C | inactive |
